Screens: PubChem, National Center for Advancing Translational Sciences (NCATS)
An excerpt weighted towards active compounds, which were near 1.1% of everything screened.
Eya2 phos inh: blocks the phosphatase activity of human Eya2 | O00167 | recombinant Eya2, OMFP fluorescence dephosphorylation (OMFP is methylfluorescein phosphate) | Potency, µM (titrated, usually from 76.9 µM), usual class: inhibitors | actives 0.006% (n = 330,000) | AID 488837
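Eya2 protein (added as 0.2 uM solution) was preincubated with compound for 10 min at ambient temperature in 50 mM HEPES pH 7.5, 50 mM NaCl, 5 uM MgCl2, 0.05% BSA, 1 mM DTT. OMFP (added at 50 uM) then reacted 10 min; fluorescence read at 485/525 nm.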
ALOX12 inh: ALOX12 (human) lipoxygenase inhibition | AID 1671190 | P18054 | actives 1.1% (n = 580,000) | Potency, µM (highest dose often 108 µM), usual class: inhibitors | purified 12hLO, xylenol orange hydroperoxide absorbance
Target sequence (P18054 whole entry, looked up): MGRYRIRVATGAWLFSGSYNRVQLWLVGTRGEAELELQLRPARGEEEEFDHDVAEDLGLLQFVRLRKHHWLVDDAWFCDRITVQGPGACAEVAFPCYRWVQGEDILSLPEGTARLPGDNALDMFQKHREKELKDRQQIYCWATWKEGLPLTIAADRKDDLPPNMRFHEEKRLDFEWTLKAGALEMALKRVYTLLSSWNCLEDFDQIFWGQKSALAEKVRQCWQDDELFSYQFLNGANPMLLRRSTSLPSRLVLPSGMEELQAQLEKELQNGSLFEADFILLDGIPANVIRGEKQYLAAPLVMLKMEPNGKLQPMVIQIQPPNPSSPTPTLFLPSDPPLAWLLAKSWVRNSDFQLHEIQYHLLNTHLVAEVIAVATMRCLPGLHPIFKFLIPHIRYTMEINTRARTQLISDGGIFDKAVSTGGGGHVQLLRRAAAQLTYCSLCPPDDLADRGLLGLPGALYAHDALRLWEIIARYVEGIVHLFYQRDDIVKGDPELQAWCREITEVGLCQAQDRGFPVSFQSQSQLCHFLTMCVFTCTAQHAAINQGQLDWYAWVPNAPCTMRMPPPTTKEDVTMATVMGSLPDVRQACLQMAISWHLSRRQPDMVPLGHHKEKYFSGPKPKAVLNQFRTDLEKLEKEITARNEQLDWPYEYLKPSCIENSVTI
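Hydroperoxide product was detected by ferrous iron/xylenol orange as the 573 to 405 nm absorbance ratio. Arachidonic acid at 40 uM (final) was turned over for 30 min at room temperature by 150 nM human 12hLO, pH 7.0 Hepes buffer, after 15 min compound preincubation.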
USP2a inh: USP2a (human) protease inhibition; actives 0.01% (n = 330,000); AID 463254; USP2 core, Ub-CHOP2 coupled fluorogenic reporter, 485/531; O75604; Potency, µM (titrated, usually from 38.3 µM), usual class: inhibitors
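Deubiquitinase activity read as fluorescence (485/531 nm) after Ub-CHOP2 cleavage activates the enterokinase reporter on its substrate; USP2 core 10nM, Ub-CHOP2 and substrate 25nM each, 30min compound preincubation then 60min RT; data normalized to NEM, curves fitted.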
PTAP TSG101 blk: blocks PTAP/TSG101 interaction to inhibit HIV-1 budding. Potency, µM (doses to about 115 µM), usual class: inhibitors. 340,000 tested, under 10 active. Q99816. Fluorescence polarization, FITC-PTAP peptide / Tsg101 binding; active = well fitted inhibition curve with a large enough effect in the main read-out, with a control signal flat, not every such curve was filed as active; inconclusive = small, poorly fitted or top-dose-only effect, or effect the other way, or a change in a side signal; inactive = no such curve, though single readings can be large or run the other way
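FP read-out: FITC-PTAP peptide, 50 nM final, binding Tsg101 binding domain, 10 uM final; 20 min, r.t.; 10 mM HEPES pH 7.5, 0.15 M NaCl, 0.01% Tween 20, 3 mM EDTA, 0.1 mM TCEP.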
Numbers stand for hits; 0 = inactive; ? = inconclusive; - = not tested or not shown; ! = not active in a repeat. Unless noted, calls follow the shape of the dose curve; as a rule, active = well fitted curve in the direction sought with a large enough effect; inconclusive = small, poorly fitted or top-dose-only effect, or another doubt; inactive = no such curve, though single readings can be large; an effect the other way counts as inactive or inconclusive.

SMILES | Eya2 phos inh | ALOX12 inh | USP2a inh | PTAP TSG101 blk
O=S(=O)(NCc1ccc(N2CCOCC2)nc1)c1cc(C(F)(F)F)cc(C(F)(F)F)c1 | - | 7.08µM | - | -
COc1ccc(-c2cc3ccccc3[nH]2)cc1 | 0 | ? | 0 | 0
O=C(Nc1ccc(N2CCOCC2)c(S(=O)(=O)Nc2ccc(Cl)cc2)c1)c1cnccn1 | 0 | 8.91µM | 0 | 0
CCc1ccc2c(CN(C)CCOc3ccc(F)cc3)cc(=O)oc2c1 | - | 44.7µM | - | -
O=C(Nc1cccc2nsnc12)c1ccc(-c2ccc(Br)cc2)o1 | 0 | 35.5µM | 0 | 0
COc1ccc(C(=O)/C(=C/c2ccccn2)c2nc3ccccc3o2)cc1OC | - | 0 | - | -
Oc1ccc(-c2csc(Nc3ncccn3)n2)cc1O | 0 | 40µM | 0 | 0
COC(=O)C1=C(C)N(Cc2ccc(Cl)cc2)C(=S)NC1c1ccccc1 (stereo unspecified) | - | 39.8µM | - | -
CCN(CC)CCNC(=O)c1ccc(NC(=O)Cc2cccc(C(F)(F)F)c2)cc1 | - | 44.7µM | - | -
COC(=O)c1cc2ccccc2cc1OS(=O)(=O)c1ccc(C)cc1C | - | 0 | - | -
Cc1ccc2nc(-c3ccc(O)c(O)c3)cn2c1 | 0 | 18µM | 0 | 0
CCN(Cc1ccco1)C(=O)c1cc2cc(Br)ccc2[nH]1 | - | 17.8µM | - | -
CCN(Cc1ccccc1)c1ncncc1-c1nc(-c2ccccc2)no1 | - | 0 | - | -
CC(=O)c1c(C)oc2ccc(NS(=O)(=O)c3ccc(O)c(C(=O)O)c3)cc12 | 0 | 15.8µM | 0 | 0
N=C1/C(=C\c2ccc(-c3ccc(C(=O)O)cc3)o2)C(=O)N=C2SC=C(c3ccccc3)N12 | 0 | ? | 0 | 0
O=C(Nc1cccc2ncccc12)c1ccc2ccccc2c1 | - | 11.2µM | - | -
CCc1ccc(C(=O)NC(=S)Nc2ccc3c(c2)OCCO3)cc1 | 0 | 14.1µM | 0 | 0
Cc1cc(NS(=O)(=O)c2ccc(NC(=S)NC(=O)c3ccccc3)cc2)no1 | 0 | 15.8µM | 0 | 0
Cc1cccc(NC(=S)Nc2cccc3ccccc23)c1 | 0 | ? | 0 | 0
O=C(Nc1ccc2ccccc2n1)c1ccccc1Cl | 0 | 0 | 0 | 0
COc1ccc(Cn2c3c(c(=O)n2Cc2ccccc2)CCN(CC2CCOC2)C3)cc1 (stereo unspecified) | - | 0 | - | -
O=[N+]([O-])c1ccc(/C=N/Nc2ccc3ccccc3c2)o1 | 0 | 10µM | 0 | 0
FC(F)(F)c1ccccc1N/N=C1/CCc2ccccc21 | - | 10µM | - | -
O=C(c1ccc(S(=O)(=O)N2CCC(c3nc4ccccc4[nH]3)CC2)cc1)N1CCOCC1 | 0 | 5.62µM | 0 | -
CCCN1C(=O)S/C(=C\c2ccc(N3CCOCC3)o2)C1=O | 0 | 40µM | 0 | ?
SMILES | Eya2 phos inh | ALOX12 inh | USP2a inh | PTAP TSG101 blk
O=C(O)CN1C(=O)/C(=C/c2ccc(N3CCCCC3)o2)SC1=S | ? | ? | 0 | 0
O=C(C1CCCCC1)N(Cc1cccnc1)c1nc2c(Cl)cccc2s1 | - | 0 | - | -
O=C(O)c1ccc(NC(=O)c2cccc(N3C(=O)C4C5CCC(C5)C4C3=O)c2)cc1 (stereo unspecified) | 0 | 0 | 0 | 0
CC(=O)c1ccccc1NC(c1nnnn1-c1c(C)cccc1C)C1CC1 (stereo unspecified) | - | 0 | - | -
O=S(c1ccccc1O)S(=O)c1ccccc1O (stereo unspecified) | - | 2.24µM | - | 0
Cc1cc(O)c2c(C)c(CC(=O)NCCc3cccc(F)c3)c(=O)oc2c1 | - | 28.2µM | - | -
CCCCCCCCS(=O)CCO (stereo unspecified) | - | 0 | - | -
O=C(CN1C(=O)NC(c2ccc(Cl)cc2)C2=C1COC2=O)Nc1ccc(C(F)(F)F)cc1 (stereo unspecified) | - | 8.9µM | - | -
COc1cc(CN2CCN(Cc3ccco3)CC2)cc(OC)c1 | ? | ? | 0 | 0
CCCOc1ccc(C(=O)NNC(=S)NC(=O)c2ccco2)cc1 | 0 | 39.8µM | 0 | 0
Cc1ccc(NC(=S)NCCc2c[nH]c3ccccc23)cc1 | 0 | ? | 0 | 0
Cn1ncc2c(=S)nc(Cl)[nH]c21 | - | 7.1µM | - | 0
Cc1ccccc1NC(=O)c1cc(-c2ccco2)nc2ccccc12 | - | ? | - | 0
CSC1=N/C(=C\c2ccc(F)cc2)C(=O)S1 | 0 | 0 | 0 | 0
Nc1nccnc1C(=O)Nc1ccc2ccccc2n1 | - | 10µM | - | -
COC(=O)c1sc2ccccc2c1C(=O)OC | 0 | 0 | 0 | -
O=C1NC2(CCN(Cc3ccsc3)CC2)COc2ccccc21 | - | 45µM | - | -
Cn1c(-c2ccccc2)nc2cnc(Nc3cccc(OC(F)(F)F)c3)cc21 | - | 0 | - | -
COc1cc(OC)c2c(C)c(CC(=O)NCc3ccc4c(c3)OCO4)c(=O)oc2c1 | - | 0 | - | -
Cn1c(=O)c(=O)n(C)c2cc(N3CCCC3)c(NS(=O)(=O)c3ccc(Cl)cc3)cc21 | 0 | 39.8µM | 0 | 0
CC(C)c1ccc(NC(=S)NCCc2c[nH]c3ccccc23)cc1 | 0 | 35.5µM | 0 | 0
Oc1ccc(-c2csc(-c3cccnc3)n2)cc1O | 0 | 0 | 0 | 0
CN(Cc1nc2ccccc2[nH]1)S(=O)(=O)c1cc(Br)ccc1Br | - | 0 | - | -
COCCN1CCCCCC(O)c2cc(C(=O)NC3CCCCC3)ccc21 (stereo unspecified) | - | 0 | - | -
O=C(O)c1cc(S(=O)(=O)Nc2ccc3oc(=O)sc3c2)ccc1O | 0 | ? | 0 | 0
SMILES | Eya2 phos inh | ALOX12 inh | USP2a inh | PTAP TSG101 blk
Cc1ccc(-c2ccccc2NC(=O)CS(=O)CC(=O)Nc2ccc(C)c(Cl)c2)o1 (stereo unspecified) | 0 | 39.8µM | 0 | 0
Cc1[nH]cnc1CN1CCCC(C(=O)Nc2ccc(-c3cccc(F)c3)cc2)C1 (stereo unspecified) | - | 0 | - | -
Cc1c(OCC(F)(F)F)ccnc1CSc1nc2ccccc2[nH]1 | 0 | 0 | 0 | 0
COc1ccc(S(=O)(=O)N2CCN(CCNC(=O)COc3ccc(C(C)C)cc3)CC2)cc1 | - | 35.5µM | - | -
CC(C)c1ccc(O)c(=O)cc1 | - | 22µM | - | -
CC1=C[C@@H](CNC(=O)C2CC2)[C@H](C(C)C)C[C@H]1Cc1nnc(-c2ccccc2F)o1 | - | 0 | - | -
O=C(Nc1nccs1)c1ccc2c(c1)OCCN(C1CCC1)C2 | - | 0 | - | -
CCOc1ccc(S(=O)(=O)N(CC(=O)N/N=C/c2ccc(-c3ccc([N+](=O)[O-])cc3)o2)c2ccccc2)cc1 | 0 | 31.6µM | 0 | 0
COc1ccc2[nH]cc(CCNC(=O)CCNc3nc(Cl)nc4nc[nH]c34)c2c1 | - | 0 | - | -
CCCCC(Sc1nnc(C)n1-c1cccc(C)c1)C(=O)Nc1cc(C)on1 (stereo unspecified) | - | 0 | - | -
Cc1cc(N2CCN(C(C(=O)O)c3c[nH]c4cc(Cl)ccc34)CC2)nc2ccccc12 (stereo unspecified) | - | 17.8µM | - | -
Fc1ccc(N/N=C/c2cccnc2)c(F)c1 | 0 | 0 | 0 | 0
Cc1[nH]c(=S)sc1Cc1cccc(C(F)(F)F)c1 | - | 25.1µM | - | -
S=C(NCCc1c[nH]c2ccccc12)Nc1ccc(Br)cc1 | - | 31.6µM | - | -
CCc1noc(CC2CCOC3(CCN(S(=O)(=O)c4ccc(C(C)C)cc4)CC3)C2)n1 (stereo unspecified) | - | 0 | - | -
